The structures appear in SMILES notation. “And” between values parts separate entries of the source, which are not always exact repeats. Identical values can stand only once. About 83,000 compounds went through this panel and 20% of them were active in at least one assay; those are over-represented in the sample as a whole.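 Note: values are percent growth. 100 is the growth of untreated cells, values between 100 and 0 indicate rising inhibition; between -100 and 0 indicates cell death.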 The source made the active and inactive calls. How the source made its calls: active means growth percent below 10; inactive means the rest.

Among the test systems are MOLT-4 leukemia; SR leukemia; RPMI-8226 leukemia; OVCAR-8 ovarian; OVCAR-5 ovarian; SK-OV-3 ovarian; IGROV1 ovarian; OVCAR-3 ovarian; HS 578T breast; NCI/ADR-RES ovarian; T-47D breast; BT-549 breast; MDA-MB-435 melanoma; SW-620 colon; MCF7 breast; HCT-116 colon; HCC-2998 colon; KM12 colon; OVCAR-4 ovarian.
Common to all, as to experiment: NCI-60 one-dose screen, 48 h (100 = growth as untreated, 0 = no growth, -100 = all killed)
Holding throughout (conditions): 10 µM unless noted

For the molecule `C/C(=N/OC(=O)N(C)C)c1ccc(Cl)c(Cl)c1`, the growth was 86.3% (inactive) with MOLT-4 leukemia; 74.5% (inactive) in the test with SR leukemia; 89% (inactive) with RPMI-8226 leukemia; 104% (inactive) with OVCAR-8 ovarian; 100% (inactive) with OVCAR-5 ovarian; 116% (inactive) in the test with SK-OV-3 ovarian. The growth is 105% (inactive) in the test with IGROV1 ovarian; 113% (inactive) in the test on OVCAR-3 ovarian; 116% (inactive) with HS 578T breast; 106% (inactive) in the test on NCI/ADR-RES ovarian; 95.6% (inactive) in the test on T-47D breast; 125% (inactive) with BT-549 breast. Also, the growth with MDA-MB-435 melanoma is 106% (inactive); in the test on SW-620 colon, 115% (inactive); in the test on MCF7 breast it was 97.3% (inactive); in the test on HCT-116 colon, 107% (inactive); with HCC-2998 colon, 109% (inactive); in the test on KM12 colon, 109% (inactive).

For the molecule `CC1=CC(=Nc2ccc(N(CCCl)CCCl)cc2)C=C(C)C1=O`, the growth in the test on MOLT-4 leukemia is -21.2% (active); in the test on SR leukemia it was -2.28% (active); in the test with RPMI-8226 leukemia, 9.64% (active); in the test with OVCAR-8 ovarian, 18.7% (inactive); with OVCAR-5 ovarian, 35% (inactive); with SK-OV-3 ovarian it was 49.9% (inactive). The growth with IGROV1 ovarian was 21% (inactive); in the test with OVCAR-3 ovarian, -62.5% (active); in the test with HS 578T breast it was 26.7% (inactive); in the test on NCI/ADR-RES ovarian, 19.8% (inactive); with T-47D breast, -17.7% (active); in the test on BT-549 breast it was 52.5% (inactive). The growth in the test on MDA-MB-435 melanoma is 35.4% (inactive); with SW-620 colon, 3.05% (active); in the test on HCT-116 colon, 7.59% (active); in the test with HCC-2998 colon, 55.6% (inactive); in the test with KM12 colon, 59.8% (inactive).

Regarding `N[C@@H](CCC(=O)CCl)C(=O)O`, the growth in the test with MOLT-4 leukemia was 99.9% [20 µM] (inactive); with SR leukemia, 71.3% [20 µM] (inactive); in the test with RPMI-8226 leukemia, 111% [20 µM] (inactive); with OVCAR-8 ovarian, 108% [20 µM] (inactive); in the test with OVCAR-5 ovarian, 98% [20 µM] (inactive); in the test on SK-OV-3 ovarian, 108% [20 µM] (inactive). In addition, the growth with IGROV1 ovarian was 99.5% [20 µM] (inactive); in the test on OVCAR-3 ovarian, 110% [20 µM] (inactive); in the test with HS 578T breast it was 109% [20 µM] (inactive); in the test with NCI/ADR-RES ovarian it was 104% [20 µM] (inactive); in the test with T-47D breast, 93% [20 µM] (inactive); in the test on BT-549 breast it was 108% [20 µM] (inactive). The growth was 103% [20 µM] (inactive) with MDA-MB-435 melanoma; 97.9% [20 µM] (inactive) in the test with SW-620 colon; 87.9% [20 µM] (inactive) in the test on MCF7 breast; 104% [20 µM] (inactive) in the test with HCT-116 colon; 100% [20 µM] (inactive) in the test with KM12 colon.

Take `C=CC1CN2CCC1CC2C(O)c1ccnc2ccccc12` (stereo not drawn): the growth with MOLT-4 leukemia is 258% (inactive); with SR leukemia, 344% (inactive); with RPMI-8226 leukemia, 213% (inactive); in the test on OVCAR-8 ovarian, 127% (inactive); in the test on OVCAR-5 ovarian it was 116% (inactive); in the test on OVCAR-4 ovarian, 129% (inactive). For the same molecule, the growth in the test with SK-OV-3 ovarian was 133% (inactive); in the test on NCI/ADR-RES ovarian it was -15.5% (active); in the test on T-47D breast, 135% (inactive); in the test on MDA-MB-435 melanoma it was 128% (inactive); with SW-620 colon it was 112% (inactive); with MCF7 breast, 116% (inactive). The growth was 110% (inactive) in the test with HCT-116 colon and 115% (inactive) with KM12 colon.

Regarding `C/C(=C\c1ccn(-c2ccc(N)c(C(F)(F)F)c2)n1)[C@@H]1C[C@@H]2O[C@]2(C)CCC[C@H](C)[C@H](O)[C@@H](C)C(=O)C(C)(C)[C@@H](O)CC(=O)O1`, the growth in the test on MOLT-4 leukemia was 10.2% (inactive); in the test on SR leukemia it was 7.67% (active); in the test with RPMI-8226 leukemia, 9.58% (active); in the test with OVCAR-8 ovarian, 28.4% (inactive); in the test on OVCAR-5 ovarian, 23% (inactive); in the test with SK-OV-3 ovarian, 45% (inactive). Besides, the growth was 40.4% (inactive) in the test on IGROV1 ovarian; -0.83% (active) in the test with OVCAR-3 ovarian; 25.1% (inactive) in the test on HS 578T breast; 0.324% (active) in the test with NCI/ADR-RES ovarian; 47.6% (inactive) in the test with T-47D breast; 28.2% (inactive) in the test on BT-549 breast. Besides, the growth was -26.8% (active) in the test on MDA-MB-435 melanoma; 44.5% (inactive) with SW-620 colon; 17% (inactive) with MCF7 breast; 9.04% (active) with HCT-116 colon; 0.272% (active) in the test with HCC-2998 colon; 20.6% (inactive) in the test with KM12 colon.

Regarding `CCOC(=O)c1cncn1C(C)c1ccccc1` (stereo not drawn), the growth with MOLT-4 leukemia is 94.5% (inactive); with SR leukemia it was 90.2% (inactive); in the test on RPMI-8226 leukemia, 105% (inactive); in the test on OVCAR-8 ovarian it was 102% (inactive); in the test on OVCAR-5 ovarian it was 105% (inactive); in the test with SK-OV-3 ovarian, 103% (inactive). For the same molecule, the growth with IGROV1 ovarian is 107% (inactive); in the test on OVCAR-3 ovarian, 109% (inactive); in the test on NCI/ADR-RES ovarian it was 109% (inactive); in the test on T-47D breast, 105% (inactive); in the test on BT-549 breast, 100% (inactive); in the test with MDA-MB-435 melanoma, 108% (inactive). Also, the growth is 115% (inactive) with SW-620 colon, 114% (inactive) in the test on MCF7 breast, 106% (inactive) in the test on HCT-116 colon and 104% (inactive) in the test with KM12 colon.

In the case of `C=C1C(=O)OC2CC3(C)OC3C3OC3C3=CC(OC3=O)C12` (stereo not drawn), the growth in the test with MOLT-4 leukemia is -30.3% (active) and 58.3% (inactive); with SR leukemia, 10.7% (inactive) and 47.9% (inactive); in the test on RPMI-8226 leukemia, 97.9% (inactive) and 38% (inactive); in the test with OVCAR-8 ovarian it was 87.2% (inactive) and 88.6% (inactive); in the test on OVCAR-5 ovarian, 106% (inactive) and 104% (inactive); in the test with SK-OV-3 ovarian, 103% (inactive) and 106% (inactive). Further, the growth is 102% (inactive) and 107% (inactive) in the test with IGROV1 ovarian; 41.8% (inactive) in the test on OVCAR-3 ovarian; 96.8% (inactive) with HS 578T breast; 35.9% (inactive) and 103% (inactive) in the test on NCI/ADR-RES ovarian; 5.88% (active) and 16.2% (inactive) in the test on T-47D breast; 98.2% (inactive) with BT-549 breast. For the same molecule, the growth in the test with MDA-MB-435 melanoma was 98.3% (inactive) and 98.4% (inactive); with SW-620 colon, 3.21% (active) and 7.75% (active); in the test on MCF7 breast, 84.4% (inactive) and 78.6% (inactive); in the test on HCT-116 colon, 2.43% (active) and 17.7% (inactive); in the test on HCC-2998 colon, 103% (inactive); with KM12 colon it was 104% (inactive) and 103% (inactive).

These data come from PubChem BioAssay (NCI).
